These results are taken from PubChem BioAssay (Tox21).

Structures are written as SMILES. Records with an inconclusive call do not appear. Unmarked numbers belong to inactive results. Active and inactive are the calls of the source. Unless noted, calls follow the shape of the dose curve; as a rule, active = well fitted curve in the direction sought with a large enough effect in the repeat runs; inconclusive = weak or mixed curves; inactive = no such curve, though single readings can be large; an effect the other way counts as inactive or inconclusive.

Experiment [1] in a line: qHTS assay to identify small molecule agonists of the peroxisome proliferator-activated receptor delta (PPARd) signaling pathway - cell viability counter screen (AID 743211). Also: % is scaled to controls: 0 for no effect and ±100 for the full control effect; nearly all actives have a fitted effect of over 55% in size. Summed up: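 Viability of GeneBLAzer PPARd UAS-bla HEK293H cells was assessed after 17 h compound incubation at 37C, using CellTiter-Glo reagent added after the reporter read and luminescence recorded 30 min later.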
In general terms: In qHTS, concentration-response curves come from the screen itself.

The target in experiment [2] is Peroxisome proliferator-activated receptor delta (Homo sapiens) (UniProt Q03181). Put plainly: qHTS assay to identify small molecule agonists of the peroxisome proliferator-activated receptor delta (PPARd) signaling pathway (AID 743212; calls by dose curve; also: % is scaled to controls: 0 for no effect and ±100 for the full control effect). The gist of the method: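 Beta-lactamase reporter readout: a ratiometric FRET signal from the LiveBLAzer substrate after 2 h at room temperature. Compound exposure at 37 °C in PPARδ-bla HEK293H cells driven by an upstream activator sequence.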
Chain of Peroxisome proliferator-activated receptor delta (Homo sapiens) (Q03181 whole entry, looked up): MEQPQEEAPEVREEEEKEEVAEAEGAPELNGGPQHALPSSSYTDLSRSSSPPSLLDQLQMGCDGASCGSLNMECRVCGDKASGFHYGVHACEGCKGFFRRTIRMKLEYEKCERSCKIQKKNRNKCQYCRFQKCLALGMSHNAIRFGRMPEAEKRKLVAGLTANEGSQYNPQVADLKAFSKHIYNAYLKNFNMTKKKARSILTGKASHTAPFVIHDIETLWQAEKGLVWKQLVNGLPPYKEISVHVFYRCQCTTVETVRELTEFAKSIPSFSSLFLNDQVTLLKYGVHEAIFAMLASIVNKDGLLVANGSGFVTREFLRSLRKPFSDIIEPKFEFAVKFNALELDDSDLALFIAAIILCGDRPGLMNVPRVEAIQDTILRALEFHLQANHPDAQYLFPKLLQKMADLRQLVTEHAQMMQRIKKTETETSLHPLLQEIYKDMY

A short description of experiment [3]: qHTS assay to identify small molecule antagonists of the peroxisome proliferator-activated receptor delta (PPARd) signaling pathway - cell viability counter screen (AID 743213). Also: % is scaled to controls: 0 for no effect and ±100 for the full control effect; nearly all actives have a fitted effect of over 50% in size. The gist of the method: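 PPARd-bla HEK293H cells (3000/well) got compound plus 300 nM L165041 agonist for 17 h at 37 C. Viability in the same wells came from CellTiter-Glo luminescence after 30 min at room temperature.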

Experiment [4] deals with Peroxisome proliferator-activated receptor delta (Homo sapiens) (UniProt Q03181). Put plainly: qHTS assay to identify small molecule antagonists of the peroxisome proliferator-activated receptor delta (PPARd) signaling pathway (AID 743215; active = well fitted inhibition curve with a large enough effect in the signal ratio in the repeat runs, not every such curve was filed as active; the % refers to the signal ratio;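 also: cells stimulated with agonist L165041 at 300 nM final during compound exposure; series mostly up to about 62 µM; % is scaled to controls: 0 for no effect and ±100 for the full control effect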). The gist of the method: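 HEK293H GeneBLAzer PPARd UAS-bla reporter cells; cpd + L165041 300 nM final, 17 h 37 C; LiveBLAzer B/G FRET substrate 2 h RT; fluorescence intensity read-out. Antagonist mode.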

A short description of experiment [5]: qHTS assay to identify small molecule agonists of the farnesoid-X-receptor (FXR) signaling pathway - cell viability counter screen (AID 743218). Also: % is scaled to controls: 0 for no effect and ±100 for the full control effect; nearly all actives have a fitted effect of over 45% in size. Summed up:
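Luminescence from CellTiter-Glo, read after 30 min at RT, reports viability of GeneBLAzer FXR-UAS-bla HEK 293T cells treated 16 h with compounds in the wells used for the beta-lactamase reporter.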

Experiment [6] is described as follows: qHTS assay to identify small molecule antagonists of the farnesoid-X-receptor (FXR) signaling pathway - cell viability counter screen (AID 743221; active = well fitted cell-killing curve with a large enough effect in the repeat runs, not every such curve was filed as active; also: % is scaled to controls: 0 for no effect and ±100 for the full control effect; nearly all actives have a fitted effect of over 50% in size). The gist of the method:
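Quantitative HTS of the Tox21 10K library run in parallel with the beta-lactamase reporter read. HEK 293T cells carrying a UAS-driven bla reporter got compound and 50 uM CDCA (final) for 16 h; ATP-based luminescence followed.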

Experiment [7] addresses Vitamin D3 receptor (Homo sapiens) (UniProt P11473). Description: qHTS assay to identify small molecule agonists of the vitamin D receptor (VDR) signaling pathway (AID 743222; calls by dose curve; also: % is scaled to controls: 0 for no effect and ±100 for the full control effect). The gist of the method:
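Beta-lactamase reporter readout (LiveBLAzer B/G FRET, 2 h RT) in VDR-bla cells after 16 h compound treatment at 37C, 5% CO2; cells pre-incubated 4 h before pin transfer of DMSO solutions.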

Experiment [8] shares this target. Put plainly: qHTS assay to identify small molecule antagonists of the vitamin D receptor (VDR) signaling pathway (AID 743223; active = well fitted inhibition curve with a large enough effect in the signal ratio in the repeat runs, not every such curve was filed as active; the % refers to the signal ratio; also: % is scaled to controls: 0 for no effect and ±100 for the full control effect). Summed up: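 Fluorescence from LiveBLAzer B/G FRET substrate, read after 2 h at room temperature, reflects beta-lactamase reporter activity in VDR-bla cells treated 16 h at 37C with compounds and agonist 1alpha,25-dihydroxyvitamin D3 (3 nM final).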

A short description of experiment [9]: qHTS assay to identify small molecule agonists of the vitamin D receptor (VDR) signaling pathway - cell viability counter screen (AID 743224). Also: series mostly up to about 63 µM; % is scaled to controls: 0 for no effect and ±100 for the full control effect; nearly all actives have a fitted effect of over 50% in size. The gist of the method:
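Cytotoxicity counter screen: VDR-bla cells, 16 h compound exposure at 37C, 5% CO2; CellTiter-Glo luminescence, 30 min RT, same wells as bla read.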

The nature of experiment [10]: qHTS assay to identify small molecule antagonists of the vitamin D receptor (VDR) signaling pathway - cell viability counter screen (AID 743225). Also: % is scaled to controls: 0 for no effect and ±100 for the full control effect; nearly all actives have a fitted effect of over 50% in size. Summed up: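 Cells (VDR-UAS-bla HEK 293T) are plated, rested 4 h at 37C, dosed with compound and 3 nM final 1-alpha,25-dihydroxy vitamin D3, and incubated 16 h. Viability is taken from CellTiter-Glo luminescence in the reporter wells.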

Experiment [11] in a line: qHTS assay to identify small molecule agonists of the NFkB signaling pathway - cell viability counter screen (AID 1159515; calls by dose curve; also: series mostly up to about 61 µM; % is scaled to controls: 0 for no effect and ±100 for the full control effect; nearly all actives have a fitted effect of over 55% in size). The gist of the method:
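ME-180 NFkB-bla cells, 2,000/well; overnight attach; compound 5 hr, 37 C/5% CO2; LiveBLAzer substrate 1.5 hr RT; then CellTiter-Glo in same wells, 30 min RT, luminescence read.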

The nature of experiment [12]: qHTS assay to identify small molecule agonists of the endoplasmic reticulum stress response signaling pathway (AID 1159516; active = well fitted activation curve with a large enough effect in the signal ratio in the repeat runs, not every such curve was filed as active; the % refers to the signal ratio; also: % is scaled to controls: 0 for no effect and ±100 for the full control effect). The gist of the method:
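HeLa ESRE-bla reporter line; cpd 5 h, 37 C/5% CO2; LiveBLAzer B/G FRET substrate 2 h RT; ex 405, em 460/530 nm.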

Experiment [13] is described as follows: qHTS assay to identify small molecule antagonists of the retinoid-related orphan receptor gamma (ROR-gamma) signaling pathway - cell viability counter screen (AID 1159520). Summed up: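 Cytotoxicity was read from cellular ATP (CellTiter-Glo luminescence) after 16 hr at 37 C with 1 uM doxycycline induction. The inducer was added 2 hr after compound transfer to Tet-on ROR gamma CHO cells.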

Experiment [14] deals with Nuclear receptor ROR-gamma (Homo sapiens) (UniProt P51449). Description: qHTS assay to identify small molecule antagonists of the retinoid-related orphan receptor gamma (ROR-gamma) signaling pathway (AID 1159521; also: nearly all actives have a fitted effect of over 50% in size; also: potency is read from the fitted curve at half-maximal effect). The gist of the method:
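RORγ antagonism is scored from reduced reporter luminescence in Tet-on CHO cells. Induction used 1 uM final doxycycline hyclate for 16 h at 37 C, following a 2 h compound exposure.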

Experiment [15] can be described thus: qHTS assay to identify small molecule agonists of the AP-1 signaling pathway - cell viability counter screen (AID 1159525; calls by dose curve; also: nearly all actives have a fitted effect of over 55% in size). Summed up: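 Intracellular ATP by Cell Titer Glo luminescence (30 min, RT) in the same ME-180 AP-1-bla wells after the 5 h compound exposure at 37 °C. Normalised to tetra n-octyl ammonium bromide and DMSO controls.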
The nature of experiment [16]: qHTS assay to identify small molecule agonists of the AP-1 signaling pathway (AID 1159526; calls by dose curve; also: % is scaled to controls: 0 for no effect and ±100 for the full control effect).
In experiment [17] the target is Bile acid receptor (Homo sapiens) (UniProt Q96RI1). Description: qHTS assay to identify small molecule antagonists of the farnesoid-X-receptor (FXR) signaling pathway (AID 743217; active = well fitted inhibition curve with a large enough effect in the signal ratio in the repeat runs, not every such curve was filed as active; the % refers to the signal ratio; also: % is scaled to controls: 0 for no effect and ±100 for the full control effect). Summed up: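 Read-out: beta-lactamase FRET fluorescence (LiveBLAzer B/G substrate, 2 h, room temperature) in GeneBLAzer FXR-UAS-bla HEK 293T cells. Compounds were co-dosed with 50 uM chenodeoxycholic acid (final) and incubated 16 h at 37 °C.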
Chain of Bile acid receptor (Homo sapiens) (Q96RI1 whole entry, looked up): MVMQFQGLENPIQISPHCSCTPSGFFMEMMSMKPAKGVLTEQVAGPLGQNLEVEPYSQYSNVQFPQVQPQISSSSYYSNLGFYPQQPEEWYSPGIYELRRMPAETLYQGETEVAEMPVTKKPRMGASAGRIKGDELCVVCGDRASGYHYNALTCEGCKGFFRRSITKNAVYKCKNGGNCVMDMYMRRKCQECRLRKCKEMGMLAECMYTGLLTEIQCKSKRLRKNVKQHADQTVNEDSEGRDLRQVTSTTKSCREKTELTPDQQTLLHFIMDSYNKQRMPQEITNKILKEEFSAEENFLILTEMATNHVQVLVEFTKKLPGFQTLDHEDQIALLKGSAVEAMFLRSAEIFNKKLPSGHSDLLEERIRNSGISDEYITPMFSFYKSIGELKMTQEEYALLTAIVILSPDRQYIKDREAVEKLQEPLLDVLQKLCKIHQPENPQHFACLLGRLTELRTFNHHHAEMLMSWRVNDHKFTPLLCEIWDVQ

For experiment [18] the target is unchanged. Description: qHTS assay to identify small molecule agonists of the farnesoid-X-receptor (FXR) signaling pathway (AID 743220; active = well fitted activation curve with a large enough effect in the signal ratio in the repeat runs, not every such curve was filed as active; the % refers to the signal ratio; also: % is scaled to controls: 0 for no effect and ±100 for the full control effect). Summed up: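 FXR-UAS-bla HEK 293T cells carrying a UAS-driven beta-lactamase reporter were plated for 5 h at 37C/5% CO2, then exposed to DMSO-dissolved Tox21 10K compounds for 16 h at 37C. A LiveBLAzer B/G FRET substrate was loaded for 2 h at room temperature before fluorescence reading.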

Experiment [19] has as its target Retinoic acid receptor RXR-alpha (Homo sapiens) (UniProt P19793). Put plainly: qHTS assay to identify small molecule agonists of the RXR signaling pathway (AID 1159527; calls by dose curve; also: % is scaled to controls: 0 for no effect and ±100 for the full control effect; nearly all actives have a fitted effect of over 35% in size). Summed up:
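qHTS of the Tox21 10K library in GeneBLAzer RXR-alpha HEK 293T cells carrying a beta-lactamase reporter […]; 16 hr treatment, 9-cis retinoic acid as agonist control, FRET read-out.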

Chain of Vitamin D3 receptor (Homo sapiens) (P11473 whole entry, looked up): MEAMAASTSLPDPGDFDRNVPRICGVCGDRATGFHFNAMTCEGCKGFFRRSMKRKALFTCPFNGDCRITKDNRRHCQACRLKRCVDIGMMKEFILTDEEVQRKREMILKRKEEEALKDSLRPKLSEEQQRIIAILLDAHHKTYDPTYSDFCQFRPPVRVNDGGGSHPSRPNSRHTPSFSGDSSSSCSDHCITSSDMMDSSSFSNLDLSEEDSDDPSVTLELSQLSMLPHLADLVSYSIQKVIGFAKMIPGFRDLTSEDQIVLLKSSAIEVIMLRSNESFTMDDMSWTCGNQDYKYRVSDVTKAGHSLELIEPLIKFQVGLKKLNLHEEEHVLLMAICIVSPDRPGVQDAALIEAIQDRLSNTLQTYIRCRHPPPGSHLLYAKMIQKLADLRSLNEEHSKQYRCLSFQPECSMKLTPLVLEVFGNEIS
Chain of Retinoic acid receptor RXR-alpha (Homo sapiens) (P19793 whole entry, looked up): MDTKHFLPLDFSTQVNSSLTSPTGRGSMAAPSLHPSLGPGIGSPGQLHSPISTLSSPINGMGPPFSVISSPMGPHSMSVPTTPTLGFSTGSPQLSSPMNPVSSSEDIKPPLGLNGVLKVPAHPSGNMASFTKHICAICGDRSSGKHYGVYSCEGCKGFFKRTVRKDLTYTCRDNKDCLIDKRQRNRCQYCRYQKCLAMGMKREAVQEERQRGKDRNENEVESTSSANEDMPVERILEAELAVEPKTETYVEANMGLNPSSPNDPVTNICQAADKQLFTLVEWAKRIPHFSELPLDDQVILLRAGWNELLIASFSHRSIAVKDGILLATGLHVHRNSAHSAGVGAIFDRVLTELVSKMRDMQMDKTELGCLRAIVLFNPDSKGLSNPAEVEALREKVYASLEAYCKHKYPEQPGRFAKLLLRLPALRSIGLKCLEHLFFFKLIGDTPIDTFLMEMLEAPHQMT

On to `C=CCn1c(=O)n(CC=C)c(=O)n(CC=C)c1=O`, for which the Potency entry in [1], in [2], in experiment [3], in experiment [4], in experiment [5] and in experiment [6] was “inactive” throughout. Also, the Potency result in [7], in [8], in experiment [9], in experiment [10], in experiment [11] and in experiment [12] was “inactive” throughout. Moreover, the Potency result in experiment [13], in experiment [14], in [15] and in experiment [16] was “inactive” in each case.

`CC(C)CCOC(=O)/C=C/c1ccccc1`: the Potency result in [1], in experiment [2], in experiment [3], in [4], in [17] and in experiment [5] was “inactive” throughout. Moreover, the Potency result in [18], in [6], in experiment [10], in [11], in [12] and in [13] was “inactive” throughout. In addition, the Potency entry in experiment [14], in [15], in experiment [16] and in experiment [19] was “inactive” in each case.

For `Cc1cc(-c2ccc(N=Nc3cc(S(=O)(=O)O)c4ccccc4c3N)c(C)c2)ccc1N=Nc1cc(S(=O)(=O)O)c2ccccc2c1N`, the Potency entry in [2], in experiment [5], in experiment [6], in experiment [7], in experiment [11] and in experiment [12] was “inactive” throughout. In addition, the Potency result in [13], in experiment [15], in [16] and in experiment [19] was “inactive” throughout. Besides, the Potency in experiment [14] was 30.8 µM (active).

As to `CC/C=C\CCCCCO`, the Potency entry in experiment [1], in [2], in experiment [3], in experiment [4], in [5] and in experiment [6] was “inactive” each time. Moreover, the Potency entry in experiment [8], in experiment [10], in [11], in experiment [12], in [13] and in [14] was “inactive” throughout. In addition, the Potency result in experiment [15] and in experiment [16] was “inactive” throughout.

On to `O=C(Oc1ccccc1)Oc1ccccc1`, for which the Potency result in experiment [1], in experiment [2], in experiment [4], in [17], in [18] and in experiment [6] was “inactive” each time. The Potency result in experiment [7], in [8], in experiment [9], in experiment [10], in experiment [11] and in experiment [12] was “inactive” throughout. The Potency entry in [13], in experiment [14], in [15] and in [16] was “inactive” each time.

In the case of `CCCC[P+](C)(CCCC)CCCC`, the Potency entry in experiment [1], in [2], in experiment [3], in experiment [4], in experiment [17] and in [5] was “inactive” each time. Further, the Potency result in [18], in experiment [6], in experiment [8], in experiment [9], in experiment [10] and in experiment [11] was “inactive” in each case. In addition, the Potency entry in experiment [12], in [13], in experiment [14], in experiment [15], in experiment [16] and in experiment [19] was “inactive” in each case.

With `CCCCCCCC`, the Potency result in [1], in [2], in [4], in [17], in experiment [18] and in [6] was “inactive” throughout. The Potency result in experiment [7], in [8], in [9], in experiment [10], in experiment [11] and in experiment [12] was “inactive” in each case. The Potency result in experiment [13], in [14], in experiment [15], in experiment [16] and in experiment [19] was “inactive” throughout.

Consider `CC(C)(C)CC(C)(C)c1ccc(Nc2ccc(C(C)(C)CC(C)(C)C)cc2)cc1`, for which the activation in experiment [2] is 5.67% [at 5.95 µM]; in experiment [12], -2.77% [at 6.95 µM]; in experiment [16] it was 15.6% [at 6.97 µM]; in experiment [19], 3.93% [at 6.98 µM]. The viability change, negative = cytotoxic in [3] was 2.44% [at 6.26 µM]; in experiment [5], -9.89% [at 5.95 µM]; in experiment [10] it was 20.6% [at 6.95 µM]; in experiment [15], -3.55% [at 6.97 µM]. The ratio activity, negative = inhibition in experiment [4] is -4.33% [at 6.26 µM]. For the same compound, the activity change, negative = cytotoxicity in experiment [9] is 10.9% [at 5.95 µM]. Moreover, in experiment [11], the activity, negative = cytotoxic is -7.48% [at 6.95 µM]. Further, in experiment [13], the activity, negative = cytotoxicity was -0.0922% [at 8.39 µM]. Besides, in [14], the activity change, negative = inhibition was 1.61% [at 8.39 µM].
